Columns and labels:
Conditions in all cases: treatment time: 24 h
A549-CANX-COX4 [1] = test: phenotypically active (imaging signature differs from DMSO and reproducible) at any of 0.3-9 uM (binary (1 = active, 0 = inactive)); higher = active
How it was run: (§1)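 Two criteria together defined phenotypic activity: deviation and reproducibility. Deviation meant ≥3 of 4 wells beyond the 95th percentile of Euclidean distances in solvent control wells, and reproducibility meant a median replicate Pearson correlation above the 95th percentile of non-replicates. Wells had been treated for 24 h at 0.3, 1, 3 or 9 µM in fifteen gene-edited A549, HepG2 and WPMY1 reporter lines before live imaging.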

A549-TP53BP1-CLTA [2] = test: as above
How it was run: as §1

HepG2-ACTB-RAB5A [3] = test: as above
How it was run: as §1

HepG2-CANX-COX4 [4] = test: as above
How it was run: as §1

HepG2-GM130-SQSTM1 [5] = test: as above
How it was run: as §1

HepG2-TP53BP1-CLTA [6] = test: as above
How it was run: as §1

HepG2-TUBA1B-RELA [7] = test: as above
How it was run: as §1

WPMY1-ACTB-RAB5A [8] = test: as above
How it was run: as §1

WPMY1-CANX-COX4 [9] = test: as above
How it was run: as §1

WPMY1-GM130-SQSTM1 [10] = test: as above
How it was run: as §1

WPMY1-TP53BP1-CLTA [11] = test: as above
How it was run: as §1

WPMY1-TUBA1B-RELA [12] = test: as above
How it was run: as §1

A549-CANX-COX4 [13] = test: lowest phenotypically active concentration; higher = less potent
How it was run: as §1

A549-TP53BP1-CLTA [14] = test: as above
How it was run: as §1

HepG2-ACTB-RAB5A [15] = test: as above
How it was run: as §1

HepG2-CANX-COX4 [16] = test: as above
How it was run: as §1

HepG2-GM130-SQSTM1 [17] = test: as above
How it was run: as §1

HepG2-TP53BP1-CLTA [18] = test: as above
How it was run: as §1

HepG2-TUBA1B-RELA [19] = test: as above
How it was run: as §1

WPMY1-ACTB-RAB5A [20] = test: as above
How it was run: as §1

WPMY1-CANX-COX4 [21] = test: as above
How it was run: as §1

WPMY1-GM130-SQSTM1 [22] = test: as above
How it was run: as §1

WPMY1-TP53BP1-CLTA [23] = test: as above
How it was run: as §1

WPMY1-TUBA1B-RELA [24] = test: as above
How it was run: as §1

Cc1ccc(C(=O)c2ccc(CC(=O)O)n2C)cc1 [tolmetin]
inactive: phenotypically active (A549-CANX-COX4 [1]) 0 | phenotypically active (A549-TP53BP1-CLTA [2]) 0 | phenotypically active (HepG2-ACTB-RAB5A [3]) 0 | phenotypically active (HepG2-CANX-COX4 [4]) 0 | phenotypically active (HepG2-GM130-SQSTM1 [5]) 0 | phenotypically active (HepG2-TP53BP1-CLTA [6]) 0 | phenotypically active (HepG2-TUBA1B-RELA [7]) 0 | phenotypically active (WPMY1-ACTB-RAB5A [8]) 0 | phenotypically active (WPMY1-CANX-COX4 [9]) 0 | phenotypically active (WPMY1-GM130-SQSTM1 [10]) 0 | phenotypically active (WPMY1-TP53BP1-CLTA [11]) 0 | phenotypically active (WPMY1-TUBA1B-RELA [12]) 0

CC1(C)NC(=O)N(c2ccc([N+](=O)[O-])c(C(F)(F)F)c2)C1=O [nilutamide]
inactive: phenotypically active (A549-CANX-COX4 [1]) 0 | phenotypically active (A549-TP53BP1-CLTA [2]) 0 | phenotypically active (HepG2-ACTB-RAB5A [3]) 0 | phenotypically active (HepG2-CANX-COX4 [4]) 0 | phenotypically active (HepG2-GM130-SQSTM1 [5]) 0 | phenotypically active (HepG2-TP53BP1-CLTA [6]) 0 | phenotypically active (HepG2-TUBA1B-RELA [7]) 0 | phenotypically active (WPMY1-ACTB-RAB5A [8]) 0 | phenotypically active (WPMY1-CANX-COX4 [9]) 0 | phenotypically active (WPMY1-GM130-SQSTM1 [10]) 0 | phenotypically active (WPMY1-TP53BP1-CLTA [11]) 0 | phenotypically active (WPMY1-TUBA1B-RELA [12]) 0

CCCc1nc2c(C)cc(-c3nc4ccccc4n3C)cc2n1Cc1ccc(-c2ccccc2C(=O)O)cc1 [telmisartan]
inactive: phenotypically active (A549-CANX-COX4 [1]) 0 | phenotypically active (A549-TP53BP1-CLTA [2]) 0 | phenotypically active (HepG2-ACTB-RAB5A [3]) 0 | phenotypically active (HepG2-CANX-COX4 [4]) 0 | phenotypically active (HepG2-GM130-SQSTM1 [5]) 0 | phenotypically active (HepG2-TP53BP1-CLTA [6]) 0 | phenotypically active (HepG2-TUBA1B-RELA [7]) 0 | phenotypically active (WPMY1-ACTB-RAB5A [8]) 0 | phenotypically active (WPMY1-CANX-COX4 [9]) 0 | phenotypically active (WPMY1-GM130-SQSTM1 [10]) 0 | phenotypically active (WPMY1-TP53BP1-CLTA [11]) 0 | phenotypically active (WPMY1-TUBA1B-RELA [12]) 0

Cc1c2oc3c(C)ccc(C(=O)NC4C(=O)NC(C(C)C)C(=O)N5CCCC5C(=O)N(C)CC(=O)N(C)C(C(C)C)C(=O)OC4C)c3nc-2c(C(=O)NC2C(=O)NC(C(C)C)C(=O)N3CCCC3C(=O)N(C)CC(=O)N(C)C(C(C)C)C(=O)OC2C)c(N)c1=O (stereo not drawn) [Actinomycin D]
≤ 0.3 µM: lowest phenotypically active concentration (A549-CANX-COX4 [13]) | lowest phenotypically active concentration (A549-TP53BP1-CLTA [14]) | lowest phenotypically active concentration (HepG2-ACTB-RAB5A [15]) | lowest phenotypically active concentration (HepG2-CANX-COX4 [16]) | lowest phenotypically active concentration (HepG2-GM130-SQSTM1 [17]) | lowest phenotypically active concentration (HepG2-TP53BP1-CLTA [18]) | lowest phenotypically active concentration (HepG2-TUBA1B-RELA [19]) | lowest phenotypically active concentration (WPMY1-ACTB-RAB5A [20]) | lowest phenotypically active concentration (WPMY1-CANX-COX4 [21]) | lowest phenotypically active concentration (WPMY1-GM130-SQSTM1 [22]) | lowest phenotypically active concentration (WPMY1-TP53BP1-CLTA [23]) | lowest phenotypically active concentration (WPMY1-TUBA1B-RELA [24])
active: phenotypically active (A549-CANX-COX4 [1]) 1 | phenotypically active (A549-TP53BP1-CLTA [2]) 1 | phenotypically active (HepG2-ACTB-RAB5A [3]) 1 | phenotypically active (HepG2-CANX-COX4 [4]) 1 | phenotypically active (HepG2-GM130-SQSTM1 [5]) 1 | phenotypically active (HepG2-TP53BP1-CLTA [6]) 1 | phenotypically active (HepG2-TUBA1B-RELA [7]) 1 | phenotypically active (WPMY1-ACTB-RAB5A [8]) 1 | phenotypically active (WPMY1-CANX-COX4 [9]) 1 | phenotypically active (WPMY1-GM130-SQSTM1 [10]) 1 | phenotypically active (WPMY1-TP53BP1-CLTA [11]) 1 | phenotypically active (WPMY1-TUBA1B-RELA [12]) 1

Cc1cc(C(C)(C)C)c(O)c(C)c1CC1=NCCN1 [oxymetazoline]
3 µM: lowest phenotypically active concentration (WPMY1-GM130-SQSTM1 [22])
active: phenotypically active (WPMY1-GM130-SQSTM1 [10]) 1
inactive: phenotypically active (A549-CANX-COX4 [1]) 0 | phenotypically active (A549-TP53BP1-CLTA [2]) 0 | phenotypically active (HepG2-ACTB-RAB5A [3]) 0 | phenotypically active (HepG2-CANX-COX4 [4]) 0 | phenotypically active (HepG2-GM130-SQSTM1 [5]) 0 | phenotypically active (HepG2-TP53BP1-CLTA [6]) 0 | phenotypically active (HepG2-TUBA1B-RELA [7]) 0 | phenotypically active (WPMY1-ACTB-RAB5A [8]) 0 | phenotypically active (WPMY1-CANX-COX4 [9]) 0 | phenotypically active (WPMY1-TP53BP1-CLTA [11]) 0 | phenotypically active (WPMY1-TUBA1B-RELA [12]) 0
